Laboratory results taken from PMC7862700, “An all-to-all approach to the identification of sequence-specific readers for epigenetic DNA modifications on cytosine”.

Columns and labels:
Test in all cases: DAPPL (digital affinity profiling via proximity ligation, sequencing); 10 mM Tris-HCl pH 7.5, 50 mM NaCl, 1 mM DTT, 4% glycerol, room temperature, 30 min; GST-TFs on glutathione beads, 16-mer random dsDNA library, 0.1% formaldehyde crosslink after washing; high values mean tight binding
[1] = biological target: T1, FLI1 (Homo sapiens, UniProt Q01543 1-452); conditions: protein: recombinant; tags: N-terminal GST; dsDNA, one strand shown
T1 sequence: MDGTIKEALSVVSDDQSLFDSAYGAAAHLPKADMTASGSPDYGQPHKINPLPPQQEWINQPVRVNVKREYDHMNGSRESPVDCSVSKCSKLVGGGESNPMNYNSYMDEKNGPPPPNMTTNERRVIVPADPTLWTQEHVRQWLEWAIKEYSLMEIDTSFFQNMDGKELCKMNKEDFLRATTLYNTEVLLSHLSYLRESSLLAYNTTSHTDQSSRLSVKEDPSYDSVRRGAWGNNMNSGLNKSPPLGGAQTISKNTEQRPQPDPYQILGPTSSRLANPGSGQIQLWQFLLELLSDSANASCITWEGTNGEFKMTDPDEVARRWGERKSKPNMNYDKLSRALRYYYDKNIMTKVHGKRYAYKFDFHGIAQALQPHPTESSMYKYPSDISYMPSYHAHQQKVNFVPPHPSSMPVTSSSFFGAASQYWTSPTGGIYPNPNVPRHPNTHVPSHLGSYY
Procedure, shortened: (§1)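 GST fusions of human transcription factors were expressed in yeast and captured with glutathione beads. Once given DNA barcodes and pooled alongside a tag-only sample, they were incubated for 30 min at room temperature with 200 nmole of a random double-stranded 16-mer DNA library in Tris/NaCl/DTT/glycerol buffer, then washed, crosslinked (0.1% formaldehyde), proximity-ligated, PCR-amplified and sequenced on an Illumina NextSeq500. The binding signal of each hexamer is its read frequency for a factor divided by its frequency for the tag-only sample.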

[2] = biological target: T2, ELK1 (Homo sapiens, UniProt P19419 1-428); conditions: protein: recombinant; tags: N-terminal GST; dsDNA, one strand shown
T2 sequence: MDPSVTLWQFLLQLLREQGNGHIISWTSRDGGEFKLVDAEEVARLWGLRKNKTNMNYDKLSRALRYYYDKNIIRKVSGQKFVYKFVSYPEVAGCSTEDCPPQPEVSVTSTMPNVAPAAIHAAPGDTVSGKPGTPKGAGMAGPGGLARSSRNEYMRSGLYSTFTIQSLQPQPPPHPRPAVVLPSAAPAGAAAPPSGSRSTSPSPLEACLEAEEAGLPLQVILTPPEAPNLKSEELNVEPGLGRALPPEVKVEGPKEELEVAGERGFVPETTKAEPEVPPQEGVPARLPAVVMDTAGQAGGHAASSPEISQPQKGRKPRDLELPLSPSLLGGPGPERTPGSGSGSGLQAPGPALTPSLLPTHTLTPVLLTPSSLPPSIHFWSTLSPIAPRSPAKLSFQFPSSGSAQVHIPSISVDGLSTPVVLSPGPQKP
Procedure, shortened: as §1

[3] = biological target: T3, GABPA (Homo sapiens, UniProt Q06546 1-454); conditions: protein: recombinant; tags: N-terminal GST; dsDNA, one strand shown
T3 sequence: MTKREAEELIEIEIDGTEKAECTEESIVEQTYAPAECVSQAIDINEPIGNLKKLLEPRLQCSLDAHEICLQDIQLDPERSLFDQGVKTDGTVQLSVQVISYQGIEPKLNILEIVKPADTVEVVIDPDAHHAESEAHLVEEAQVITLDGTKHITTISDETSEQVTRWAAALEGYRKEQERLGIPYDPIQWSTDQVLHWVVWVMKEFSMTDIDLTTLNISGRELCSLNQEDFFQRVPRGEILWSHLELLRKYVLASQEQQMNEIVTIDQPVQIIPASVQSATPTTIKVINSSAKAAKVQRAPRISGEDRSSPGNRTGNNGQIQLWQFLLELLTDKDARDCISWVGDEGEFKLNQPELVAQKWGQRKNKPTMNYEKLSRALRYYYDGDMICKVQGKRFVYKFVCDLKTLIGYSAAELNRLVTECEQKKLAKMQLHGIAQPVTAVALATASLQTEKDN
Procedure, shortened: as §1

[4] = biological target: T4, ERG (Homo sapiens, UniProt P11308 1-479); conditions: protein: recombinant; tags: N-terminal GST; dsDNA, one strand shown
T4 sequence: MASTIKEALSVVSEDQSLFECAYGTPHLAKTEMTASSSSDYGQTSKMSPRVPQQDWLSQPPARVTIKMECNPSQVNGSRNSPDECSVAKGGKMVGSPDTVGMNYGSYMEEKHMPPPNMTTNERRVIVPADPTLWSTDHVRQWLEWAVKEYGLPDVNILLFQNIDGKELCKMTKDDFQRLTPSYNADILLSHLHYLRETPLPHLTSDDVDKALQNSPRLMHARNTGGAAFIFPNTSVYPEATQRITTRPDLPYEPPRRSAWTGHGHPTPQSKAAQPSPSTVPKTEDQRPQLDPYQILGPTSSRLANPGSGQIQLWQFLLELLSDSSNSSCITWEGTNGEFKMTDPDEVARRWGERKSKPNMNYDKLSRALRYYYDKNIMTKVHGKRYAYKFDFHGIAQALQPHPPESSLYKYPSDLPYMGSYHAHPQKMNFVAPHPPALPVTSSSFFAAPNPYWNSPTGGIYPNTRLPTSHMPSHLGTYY
Procedure, shortened: as §1

[5] = biological target: ELF1 (Homo sapiens, UniProt P32519 1-619); conditions: protein: recombinant; tags: N-terminal GST; dsDNA, one strand shown
Procedure, shortened: as §1

[6] = biological target: T5, EHF (Homo sapiens, UniProt Q9NZC4 1-300); conditions: protein: recombinant; tags: N-terminal GST; dsDNA, one strand shown
T5 sequence: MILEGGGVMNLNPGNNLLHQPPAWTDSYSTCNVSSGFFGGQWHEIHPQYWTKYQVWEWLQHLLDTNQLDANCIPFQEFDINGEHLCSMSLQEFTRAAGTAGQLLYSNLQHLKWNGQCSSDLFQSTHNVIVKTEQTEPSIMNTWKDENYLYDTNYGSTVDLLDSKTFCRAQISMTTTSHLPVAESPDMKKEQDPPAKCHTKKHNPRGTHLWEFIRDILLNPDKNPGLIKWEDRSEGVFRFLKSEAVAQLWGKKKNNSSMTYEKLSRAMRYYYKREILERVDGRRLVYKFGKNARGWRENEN
Procedure, shortened: as §1

[7] = biological target: SPI1 (Homo sapiens, UniProt P17947 1-270); conditions: protein: recombinant; tags: N-terminal GST; dsDNA, one strand shown
Procedure, shortened: as §1

[8] = biological target: SPIB (Homo sapiens, UniProt Q01892 1-262); conditions: protein: recombinant; tags: N-terminal GST; dsDNA, one strand shown
Procedure, shortened: as §1

[9] = biological target: T6, ELK3 (Homo sapiens, UniProt P41970 1-407); conditions: protein: recombinant; tags: N-terminal GST; dsDNA, one strand shown
T6 sequence: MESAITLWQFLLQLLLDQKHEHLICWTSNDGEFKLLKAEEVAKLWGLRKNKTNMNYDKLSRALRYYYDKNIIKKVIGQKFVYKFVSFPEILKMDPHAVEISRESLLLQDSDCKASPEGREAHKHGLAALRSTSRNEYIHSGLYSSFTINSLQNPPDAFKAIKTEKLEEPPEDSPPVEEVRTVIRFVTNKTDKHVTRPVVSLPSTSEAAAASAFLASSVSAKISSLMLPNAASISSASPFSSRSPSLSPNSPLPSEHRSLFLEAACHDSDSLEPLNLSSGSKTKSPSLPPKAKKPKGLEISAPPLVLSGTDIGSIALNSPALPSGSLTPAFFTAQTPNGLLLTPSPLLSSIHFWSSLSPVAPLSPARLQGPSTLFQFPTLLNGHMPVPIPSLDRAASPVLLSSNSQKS
Procedure, shortened: as §1

[10] = biological target: T7, FEV (Homo sapiens, UniProt Q99581 1-238); conditions: protein: recombinant; tags: N-terminal GST; dsDNA, one strand shown
T7 sequence: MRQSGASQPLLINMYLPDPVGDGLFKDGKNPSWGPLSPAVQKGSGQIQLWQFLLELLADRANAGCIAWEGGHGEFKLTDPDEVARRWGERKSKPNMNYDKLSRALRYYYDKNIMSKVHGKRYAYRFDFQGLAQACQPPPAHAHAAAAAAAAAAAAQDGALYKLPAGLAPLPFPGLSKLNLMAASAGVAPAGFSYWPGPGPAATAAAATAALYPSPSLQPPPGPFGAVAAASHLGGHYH
Procedure, shortened: as §1

[11] = biological target: ETV5 (Homo sapiens, UniProt P41161 1-510); conditions: protein: recombinant; tags: N-terminal GST; dsDNA, one strand shown
Procedure, shortened: as §1

[12] = biological target: HSF1 (Homo sapiens, UniProt Q00613 1-529); conditions: protein: recombinant; tags: N-terminal GST; chain copies: 3; dsDNA, one strand shown
Procedure, shortened: as §1

[13] = biological target: T8, SPIC (Homo sapiens, UniProt Q8N5J4 1-248); conditions: protein: recombinant; tags: N-terminal GST; dsDNA, one strand shown
T8 sequence: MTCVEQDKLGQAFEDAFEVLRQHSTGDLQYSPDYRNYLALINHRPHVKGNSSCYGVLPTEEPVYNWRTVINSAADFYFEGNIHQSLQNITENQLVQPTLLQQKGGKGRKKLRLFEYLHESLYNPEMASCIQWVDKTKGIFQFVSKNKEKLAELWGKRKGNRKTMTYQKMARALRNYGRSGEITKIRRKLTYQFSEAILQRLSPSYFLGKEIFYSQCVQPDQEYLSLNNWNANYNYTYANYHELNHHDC
Procedure, shortened: as §1

[14] = biological target: ELF4 (Homo sapiens, UniProt Q99607 1-663); conditions: protein: recombinant; tags: N-terminal GST; dsDNA, one strand shown
Procedure, shortened: as §1

[15] = biological target: T9, ELK4 (Homo sapiens, UniProt P28324-2 1-405); conditions: protein: recombinant; tags: N-terminal GST; dsDNA, one strand shown
T9 sequence: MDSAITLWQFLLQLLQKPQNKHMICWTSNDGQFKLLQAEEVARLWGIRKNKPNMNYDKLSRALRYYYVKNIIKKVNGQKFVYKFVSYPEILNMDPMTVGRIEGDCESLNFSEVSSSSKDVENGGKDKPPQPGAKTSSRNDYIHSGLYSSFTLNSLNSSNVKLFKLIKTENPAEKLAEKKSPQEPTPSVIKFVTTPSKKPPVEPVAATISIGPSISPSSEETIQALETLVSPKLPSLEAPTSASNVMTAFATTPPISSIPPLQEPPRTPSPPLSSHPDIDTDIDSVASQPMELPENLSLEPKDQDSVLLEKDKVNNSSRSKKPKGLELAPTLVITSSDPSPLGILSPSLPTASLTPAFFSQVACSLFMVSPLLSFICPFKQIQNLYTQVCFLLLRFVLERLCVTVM
Procedure, shortened: as §1

[16] = biological target: T10, ETV2 (Homo sapiens, UniProt O00321 1-342); conditions: protein: recombinant; tags: N-terminal GST; dsDNA, one strand shown
T10 sequence: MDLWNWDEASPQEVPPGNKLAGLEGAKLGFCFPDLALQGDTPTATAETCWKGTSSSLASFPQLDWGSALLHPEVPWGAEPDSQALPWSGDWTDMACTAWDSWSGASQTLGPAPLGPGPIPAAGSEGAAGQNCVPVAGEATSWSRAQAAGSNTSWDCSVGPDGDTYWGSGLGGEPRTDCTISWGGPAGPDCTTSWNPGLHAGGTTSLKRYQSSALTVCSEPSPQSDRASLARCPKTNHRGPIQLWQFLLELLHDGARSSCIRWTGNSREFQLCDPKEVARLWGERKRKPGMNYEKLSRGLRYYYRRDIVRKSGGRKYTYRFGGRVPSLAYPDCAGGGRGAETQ
Procedure, shortened: as §1

[17] = biological target: T11, ELF3 (Homo sapiens, UniProt P78545 1-371); conditions: protein: recombinant; tags: N-terminal GST; dsDNA, one strand shown
T11 sequence: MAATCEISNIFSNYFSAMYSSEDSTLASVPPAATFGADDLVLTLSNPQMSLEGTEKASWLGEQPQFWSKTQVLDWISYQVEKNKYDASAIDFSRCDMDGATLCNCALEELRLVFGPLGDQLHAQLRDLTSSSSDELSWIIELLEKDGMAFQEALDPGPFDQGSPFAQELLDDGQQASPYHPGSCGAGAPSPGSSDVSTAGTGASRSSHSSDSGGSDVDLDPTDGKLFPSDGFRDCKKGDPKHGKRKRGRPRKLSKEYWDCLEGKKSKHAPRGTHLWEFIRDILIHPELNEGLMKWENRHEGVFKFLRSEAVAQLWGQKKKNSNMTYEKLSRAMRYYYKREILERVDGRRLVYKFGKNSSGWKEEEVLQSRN
Procedure, shortened: as §1

[18] = biological target: CRX (Homo sapiens, UniProt O43186 1-299); conditions: protein: recombinant; tags: N-terminal GST; dsDNA, one strand shown
Procedure, shortened: as §1

[19] = biological target: ETV1 (Homo sapiens, UniProt P50549 1-477); conditions: protein: recombinant; tags: N-terminal GST; dsDNA, one strand shown
Procedure, shortened: as §1

Sequence of CRX (O43186 whole entry): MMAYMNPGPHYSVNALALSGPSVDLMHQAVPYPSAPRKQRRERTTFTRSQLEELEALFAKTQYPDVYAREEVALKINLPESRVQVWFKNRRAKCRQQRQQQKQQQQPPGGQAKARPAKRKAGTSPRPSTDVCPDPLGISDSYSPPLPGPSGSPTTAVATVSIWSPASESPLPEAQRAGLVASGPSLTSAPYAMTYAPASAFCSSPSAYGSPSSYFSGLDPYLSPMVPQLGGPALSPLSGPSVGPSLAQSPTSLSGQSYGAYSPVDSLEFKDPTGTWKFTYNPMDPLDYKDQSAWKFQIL
Sequence of HSF1 (Q00613 whole entry): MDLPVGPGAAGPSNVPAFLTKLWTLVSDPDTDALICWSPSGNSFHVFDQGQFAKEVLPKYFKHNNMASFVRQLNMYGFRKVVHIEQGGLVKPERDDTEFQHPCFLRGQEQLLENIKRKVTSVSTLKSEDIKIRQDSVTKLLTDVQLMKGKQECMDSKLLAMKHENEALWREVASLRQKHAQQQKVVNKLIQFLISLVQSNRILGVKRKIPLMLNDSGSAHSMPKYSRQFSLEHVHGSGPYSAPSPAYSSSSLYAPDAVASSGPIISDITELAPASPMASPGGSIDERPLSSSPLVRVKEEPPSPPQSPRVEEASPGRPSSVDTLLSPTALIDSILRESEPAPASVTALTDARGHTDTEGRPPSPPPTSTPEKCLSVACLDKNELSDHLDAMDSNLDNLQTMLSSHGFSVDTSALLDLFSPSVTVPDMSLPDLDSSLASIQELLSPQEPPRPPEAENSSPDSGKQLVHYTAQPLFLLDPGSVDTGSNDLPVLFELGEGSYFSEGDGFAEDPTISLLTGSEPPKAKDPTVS
Sequence of ETV5 (P41161 whole entry): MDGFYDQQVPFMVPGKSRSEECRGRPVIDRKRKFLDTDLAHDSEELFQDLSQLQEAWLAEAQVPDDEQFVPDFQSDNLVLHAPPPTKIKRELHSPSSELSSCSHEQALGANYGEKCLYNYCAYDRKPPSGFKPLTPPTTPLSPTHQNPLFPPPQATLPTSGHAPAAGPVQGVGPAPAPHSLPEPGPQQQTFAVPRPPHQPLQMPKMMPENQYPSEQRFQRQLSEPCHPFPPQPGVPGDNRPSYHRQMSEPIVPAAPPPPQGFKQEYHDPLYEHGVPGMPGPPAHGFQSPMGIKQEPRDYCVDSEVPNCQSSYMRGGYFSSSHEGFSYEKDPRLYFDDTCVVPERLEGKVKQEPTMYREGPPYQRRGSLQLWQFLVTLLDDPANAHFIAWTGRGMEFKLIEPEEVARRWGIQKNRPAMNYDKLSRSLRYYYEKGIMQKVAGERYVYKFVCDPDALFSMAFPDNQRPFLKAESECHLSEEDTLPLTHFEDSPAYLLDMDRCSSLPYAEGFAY
Sequence of SPIB (Q01892 whole entry): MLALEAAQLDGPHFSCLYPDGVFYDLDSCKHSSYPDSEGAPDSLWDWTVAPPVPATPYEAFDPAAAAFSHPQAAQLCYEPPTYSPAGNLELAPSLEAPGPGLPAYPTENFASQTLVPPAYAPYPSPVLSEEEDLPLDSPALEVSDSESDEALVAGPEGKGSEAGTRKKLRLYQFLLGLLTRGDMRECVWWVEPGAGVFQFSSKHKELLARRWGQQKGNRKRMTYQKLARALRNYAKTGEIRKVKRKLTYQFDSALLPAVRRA
Sequence of ELF1 (P32519 whole entry): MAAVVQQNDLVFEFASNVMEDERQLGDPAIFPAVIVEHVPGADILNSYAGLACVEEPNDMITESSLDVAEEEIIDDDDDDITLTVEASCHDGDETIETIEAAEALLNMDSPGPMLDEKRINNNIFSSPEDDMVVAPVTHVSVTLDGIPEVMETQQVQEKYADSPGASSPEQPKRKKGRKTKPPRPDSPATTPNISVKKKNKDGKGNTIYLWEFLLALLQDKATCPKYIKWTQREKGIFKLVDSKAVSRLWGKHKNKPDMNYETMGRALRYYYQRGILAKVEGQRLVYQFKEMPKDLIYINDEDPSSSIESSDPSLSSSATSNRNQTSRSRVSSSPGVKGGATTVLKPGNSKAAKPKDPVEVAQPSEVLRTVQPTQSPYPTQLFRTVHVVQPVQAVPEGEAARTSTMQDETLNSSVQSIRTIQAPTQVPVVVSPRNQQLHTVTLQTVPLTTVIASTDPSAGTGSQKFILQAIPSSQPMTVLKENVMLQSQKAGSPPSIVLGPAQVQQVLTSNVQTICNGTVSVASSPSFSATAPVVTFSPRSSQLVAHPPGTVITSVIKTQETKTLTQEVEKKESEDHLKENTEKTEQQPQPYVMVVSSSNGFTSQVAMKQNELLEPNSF
Sequence of ETV1 (P50549 whole entry): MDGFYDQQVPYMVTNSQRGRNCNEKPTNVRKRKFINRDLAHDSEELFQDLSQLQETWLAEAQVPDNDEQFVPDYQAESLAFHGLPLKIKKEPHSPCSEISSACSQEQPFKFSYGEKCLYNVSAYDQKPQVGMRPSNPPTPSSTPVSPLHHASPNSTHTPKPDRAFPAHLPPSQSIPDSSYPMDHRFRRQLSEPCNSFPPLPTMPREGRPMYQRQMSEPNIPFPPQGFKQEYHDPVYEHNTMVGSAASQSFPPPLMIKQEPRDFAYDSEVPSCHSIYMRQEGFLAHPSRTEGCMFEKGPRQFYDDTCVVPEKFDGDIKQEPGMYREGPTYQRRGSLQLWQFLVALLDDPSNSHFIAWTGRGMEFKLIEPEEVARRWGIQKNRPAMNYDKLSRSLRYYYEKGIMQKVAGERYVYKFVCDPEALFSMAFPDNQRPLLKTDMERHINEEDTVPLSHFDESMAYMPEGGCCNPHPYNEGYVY
Sequence of ELF4 (Q99607 whole entry): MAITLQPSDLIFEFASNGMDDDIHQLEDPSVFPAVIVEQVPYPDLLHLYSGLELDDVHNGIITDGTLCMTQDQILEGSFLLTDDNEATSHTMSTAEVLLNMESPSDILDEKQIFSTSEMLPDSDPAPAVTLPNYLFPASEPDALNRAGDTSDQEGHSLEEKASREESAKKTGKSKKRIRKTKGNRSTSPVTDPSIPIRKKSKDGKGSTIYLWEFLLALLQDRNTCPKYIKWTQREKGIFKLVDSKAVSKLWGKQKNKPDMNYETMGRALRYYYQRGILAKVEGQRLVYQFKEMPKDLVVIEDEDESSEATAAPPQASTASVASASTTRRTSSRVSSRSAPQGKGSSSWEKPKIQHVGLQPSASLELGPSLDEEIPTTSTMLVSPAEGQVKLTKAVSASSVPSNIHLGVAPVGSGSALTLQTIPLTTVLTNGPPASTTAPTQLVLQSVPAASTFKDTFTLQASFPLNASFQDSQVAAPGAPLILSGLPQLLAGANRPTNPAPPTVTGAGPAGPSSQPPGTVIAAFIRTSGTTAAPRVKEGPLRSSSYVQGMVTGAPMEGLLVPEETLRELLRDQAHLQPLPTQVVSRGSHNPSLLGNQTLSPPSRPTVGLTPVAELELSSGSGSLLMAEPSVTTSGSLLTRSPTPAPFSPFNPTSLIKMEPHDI

With CTTGGA the binding signal [1] was 1.28 fold enrichment (6-mer frequency, TF over GST control), the binding signal [2] was 1.15 fold enrichment (6-mer frequency, TF over GST control) and the binding signal [3] was 1.16 fold enrichment (6-mer frequency, TF over GST control). The binding signal [4] was 1.17 fold enrichment (6-mer frequency, TF over GST control), the binding signal [5] was 1.27 fold enrichment (6-mer frequency, TF over GST control) and the binding signal [6] was 1.13 fold enrichment (6-mer frequency, TF over GST control). The binding signal [7] was 1.14 fold enrichment (6-mer frequency, TF over GST control), the binding signal [8] was 1.2 fold enrichment (6-mer frequency, TF over GST control) and the binding signal [9] was 1.17 fold enrichment (6-mer frequency, TF over GST control). The binding signal [10] was 1.04 fold enrichment (6-mer frequency, TF over GST control), the binding signal [11] was 1.12 fold enrichment (6-mer frequency, TF over GST control) and the binding signal [12] was 1.26 fold enrichment (6-mer frequency, TF over GST control). The binding signal [13] was 1.2 fold enrichment (6-mer frequency, TF over GST control), the binding signal [14] was 1.21 fold enrichment (6-mer frequency, TF over GST control) and the binding signal [15] was 1.09 fold enrichment (6-mer frequency, TF over GST control). The binding signal [16] was 1.12 fold enrichment (6-mer frequency, TF over GST control), the binding signal [17] was 1.3 fold enrichment (6-mer frequency, TF over GST control) and the binding signal [18] was 1.17 fold enrichment (6-mer frequency, TF over GST control). For the same sequence, the binding signal [19] was 1.17 fold enrichment (6-mer frequency, TF over GST control).
